These results are taken from PubChem BioAssay (Tox21).

Experiment [1] in a line: qHTS assay to identify aromatase inhibitors - cell viability counter screen (AID 743084).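 Note: cells stimulated with testosterone during compound exposure; nearly all actives have a fitted effect of over 55% in size.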 Note: potency is the fitted concentration of half-maximal effect.
Experiment [2] in a line: qHTS assay to identify small molecule that activate the aryl hydrocarbon receptor (AhR) signaling pathway - cell viability counter screen (AID 743086). Note: nearly all actives have a fitted effect of over 45% in size. Note: potency is the fitted concentration of half-maximal effect. The essentials:
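HepG2-AhR-luc (HG2L7.5c1) cells, 4000/well, were preincubated 5 h at 37C, exposed to compound in qHTS format for 24 hr at 37C, then given CellTiter-Fluor for 30 min; viability was read as fluorescence in the reporter wells.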
(qHTS replaces the single test concentration by a dilution series.)

A short description of experiment [3]: qHTS assay for small molecule activators of the heat shock response signaling pathway - cell viability counter screen (AID 743209). Note: nearly all actives have a fitted effect of over 50% in size. Note: potency is the fitted concentration of half-maximal effect. The essentials:
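CellSensor HSE-bla HeLa cells, plated overnight at 37 C/5% CO2, were exposed to compounds in DMSO for 5 h at 37 C. Viability was then read in the same wells by CellTiter-Glo luminescence after 30 min at room temperature.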

A short description of experiment [4]: qHTS assay to identify small molecule antagonists of the farnesoid-X-receptor (FXR) signaling pathway - cell viability counter screen (AID 743221; active = well fitted cell-killing curve with a large enough effect in the repeat runs, not every such curve was filed as active; note: nearly all actives have a fitted effect of over 50% in size; note: potency is the fitted concentration of half-maximal effect). Summed up: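 GeneBLAzer FXR-UAS-bla HEK 293T cells, compound plus chenodeoxycholic acid (50 uM final), 16 h at 37 C. CellTiter-Glo added to the same wells after the beta-lactamase read; luminescence read after 30 min at room temperature as viability.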

Experiment [5] can be described thus: qHTS assay for small molecule agonists of the antioxidant response element (ARE) signaling pathway - cell viability counter screen (AID 743203; calls by dose curve; note: nearly all actives have a fitted effect of over 55% in size; note: potency is the fitted concentration of half-maximal effect). The essentials: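 CellSensor ARE-bla HepG2 cells, 2,000 per well, rested 5 hrs at 37C/5% CO2, then exposed to compound in DMSO for 16 hrs; viability read as CellTiter-Glo luminescence after 30 min at room temperature, in the reporter wells.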

Experiment [6] is described as follows: qHTS assay to identify small molecule agonists of the peroxisome proliferator-activated receptor delta (PPARd) signaling pathway - cell viability counter screen (AID 743211). Note: nearly all actives have a fitted effect of over 55% in size. Note: potency is the fitted concentration of half-maximal effect. Summed up: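 PPARd-bla HEK293H cells (3000/well) were pre-incubated 5 h at 37 C, then exposed to compound for 17 h at 37 C. After 2 h with LiveBLAzer substrate, CellTiter-Glo was added to the same wells; luminescence read after 30 min at room temperature.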

For experiment [7], the target named is Peroxisome proliferator-activated receptor delta (Homo sapiens) (UniProt Q03181). The experiment is described as follows: qHTS assay to identify small molecule agonists of the peroxisome proliferator-activated receptor delta (PPARd) signaling pathway (AID 743212; calls by dose curve). The essentials:
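GeneBLAzer PPARd UAS-bla HEK293H cells (beta-lactamase reporter under UAS control), plated and rested 5 h at 37 C, then exposed to compounds in DMSO at 37 C; LiveBLAzer B/G FRET substrate added, 2 h room temperature, fluorescence read.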

Experiment [8] can be described thus: qHTS assay to identify small molecule antagonists of the peroxisome proliferator-activated receptor delta (PPARd) signaling pathway - cell viability counter screen (AID 743213). Note: nearly all actives have a fitted effect of over 50% in size. Note: potency is the fitted concentration of half-maximal effect. Summed up:
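Viability counter-screen, qHTS format: PPARd-bla HEK293H, L165041 300 nM final, 17 h compound exposure at 37 C, CellTiter-Glo luminescence after 30 min RT.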

Experiment [9] is described as follows: qHTS assay to identify small molecule antagonists of the peroxisome proliferator-activated receptor gamma (PPARg) signaling pathway - cell viability counter screen (AID 743194). Note: nearly all actives have a fitted effect of over 55% in size. Note: potency is the fitted concentration of half-maximal effect. Summed up:
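PPARg-UAS-bla HEK293H cells were plated, rested 5 h at 37 C, then treated with compounds plus rosiglitazone (50 nM final) for 17 h at 37 C; viability was then read by CellTiter-Glo luminescence after 30 min at room temperature.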

For experiment [10], the target named is Bile acid receptor (Homo sapiens) (UniProt Q96RI1). In words: qHTS assay to identify small molecule antagonists of the farnesoid-X-receptor (FXR) signaling pathway (AID 743217; active = well fitted inhibition curve with a large enough effect in the signal ratio in the repeat runs, not every such curve was filed as active; the % refers to the signal ratio; note: potency is the fitted concentration of half-maximal effect). Summed up:
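FXR-UAS-bla HEK 293T cells pre-incubated 5 h at 37 °C, then exposed to compounds with chenodeoxycholic acid (50 uM final) for 16 h at 37 °C. Beta-lactamase reporter read by LiveBLAzer B/G FRET substrate fluorescence after 2 h at room temperature.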

Experiment [11] can be described thus: qHTS assay to identify small molecule agonists of the farnesoid-X-receptor (FXR) signaling pathway - cell viability counter screen (AID 743218). Note: nearly all actives have a fitted effect of over 45% in size. Note: potency is the fitted concentration of half-maximal effect. The essentials:
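FXR-UAS-bla HEK 293T cells, plated 5 h at 37 C, were exposed to compounds for 16 h at 37 C. CellTiter-Glo was then added to the same wells as the bla readout; luminescence read after 30 min at room temperature.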

For experiment [12], the target named is Peroxisome proliferator-activated receptor delta (Homo sapiens) (UniProt Q03181). The experiment is described as follows: qHTS assay to identify small molecule antagonists of the peroxisome proliferator-activated receptor delta (PPARd) signaling pathway (AID 743215; active = well fitted inhibition curve with a large enough effect in the signal ratio in the repeat runs, not every such curve was filed as active; the % refers to the signal ratio;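 note: cells stimulated with agonist L165041 at 300 nM final during compound exposure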; note: potency is the fitted concentration of half-maximal effect). Summed up: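 PPARd UAS-bla HEK293H cells were pre-incubated 5 h at 37 C, then given test compounds in DMSO plus agonist L165041 (300 nM final). After 17 h at 37 C, beta-lactamase FRET substrate was added; fluorescence read after 2 h at room temperature.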

The target in experiment [13] is Vitamin D3 receptor (Homo sapiens) (UniProt P11473). The experiment is described as follows: qHTS assay to identify small molecule agonists of the vitamin D receptor (VDR) signaling pathway (AID 743222; calls by dose curve). The essentials:
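VDR-bla cells were plated 4 h at 37C/5% CO2, then exposed to compounds in DMSO for 16 h. After LiveBLAzer B/G FRET substrate addition and 2 h at room temperature, beta-lactamase reporter fluorescence was read.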

Experiment [14] can be described thus: qHTS assay for small molecule agonists of the antioxidant response element (ARE) signaling pathway (AID 743202; active = well fitted activation curve with a large enough effect in the signal ratio in the repeat runs, not every such curve was filed as active; the % refers to the signal ratio; note: potency is the fitted concentration of half-maximal effect). The essentials:
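Read-out: LiveBLAzer B/G FRET substrate fluorescence after 2 h at room temperature, following 16 h compound treatment at 37 C of HepG2 cells carrying an ARE-driven beta-lactamase reporter.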

Experiment [15] concerns the target Aryl hydrocarbon receptor (Homo sapiens) (UniProt P35869). In words: qHTS assay to identify small molecule that activate the aryl hydrocarbon receptor (AhR) signaling pathway (AID 743085).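 Note: HG2L7.5c1 human HepG2 liver cells with stably integrated DRE-driven firefly reporter; series mostly up to about 70 µM; nearly all actives have a fitted effect of over 15% in size.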 Summed up: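 HepG2 cells stably carrying a 20-DRE firefly luciferase reporter (HG2L7.5c1) treated with compound for 24 hr at 37C. Luciferase read by ONE-Glo luminescence, with CellTiter-Fluor viability read first.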

For experiment [16], the target named is Peroxisome proliferator-activated receptor gamma (Homo sapiens) (UniProt P37231). The experiment is described as follows: qHTS assay to identify small molecule agonists of the peroxisome proliferator-activated receptor gamma (PPARg) signaling pathway (AID 743094; active = well fitted activation curve with a large enough effect in the signal ratio in the repeat runs, not every such curve was filed as active; the % refers to the signal ratio). Summed up:
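GeneBLAzer PPARg UAS-bla HEK293H cells carrying a stably integrated beta-lactamase reporter were pre-incubated 5 h at 37C, then exposed to compounds in DMSO for 17 h at 37C; LiveBLAzer B/G FRET substrate was added for 1 h at room temperature and fluorescence read.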

A short description of experiment [17]: qHTS assay for small molecule activators of the heat shock response signaling pathway (AID 743210; active = well fitted activation curve with a large enough effect in the signal ratio in the repeat runs, with a control signal flat, not every such curve was filed as active; the % refers to the signal ratio; note: series mostly up to about 63 µM). Summed up: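 HSE-bla HeLa cells (beta-lactamase reporter under heat shock response elements) were exposed to compounds for 5 h at 37 C, then loaded with LiveBLAzer B/G FRET substrate for 2.5 h at room temperature before fluorescence reading.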
Experiment [18] addresses Bile acid receptor (Homo sapiens) (UniProt Q96RI1). In words: qHTS assay to identify small molecule agonists of the farnesoid-X-receptor (FXR) signaling pathway (AID 743220; active = well fitted activation curve with a large enough effect in the signal ratio in the repeat runs, not every such curve was filed as active; the % refers to the signal ratio). Summed up: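 Beta-lactamase reporter under UAS control in GeneBLAzer FXR HEK 293T cells (5000/well) measured with LiveBLAzer FRET substrate after 2 h at room temperature. Compound exposure lasted 16 h at 37C.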

For experiment [19], the target named is Vitamin D3 receptor (Homo sapiens) (UniProt P11473). The experiment is described as follows: qHTS assay to identify small molecule antagonists of the vitamin D receptor (VDR) signaling pathway (AID 743223; active = well fitted inhibition curve with a large enough effect in the signal ratio in the repeat runs, not every such curve was filed as active; the % refers to the signal ratio). Summed up:
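VDR-bla cells were treated with compound plus 3 nM final 1alpha,25-dihydroxyvitamin D3 for 16 h at 37C. Beta-lactamase reporter read by B/G FRET substrate fluorescence after 2 h at room temperature. qHTS format.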

Inconclusive results are not listed. Calls of active or inactive are those of the source. Unless noted, calls come from the whole dose curve; as a rule, active = well fitted curve in the direction sought with a large enough effect in the repeat runs; inconclusive = weak or mixed curves; inactive = no such curve, though single readings can be large; an effect the other way counts as inactive or inconclusive.

Sequence of Bile acid receptor (Homo sapiens) (Q96RI1 whole entry, looked up): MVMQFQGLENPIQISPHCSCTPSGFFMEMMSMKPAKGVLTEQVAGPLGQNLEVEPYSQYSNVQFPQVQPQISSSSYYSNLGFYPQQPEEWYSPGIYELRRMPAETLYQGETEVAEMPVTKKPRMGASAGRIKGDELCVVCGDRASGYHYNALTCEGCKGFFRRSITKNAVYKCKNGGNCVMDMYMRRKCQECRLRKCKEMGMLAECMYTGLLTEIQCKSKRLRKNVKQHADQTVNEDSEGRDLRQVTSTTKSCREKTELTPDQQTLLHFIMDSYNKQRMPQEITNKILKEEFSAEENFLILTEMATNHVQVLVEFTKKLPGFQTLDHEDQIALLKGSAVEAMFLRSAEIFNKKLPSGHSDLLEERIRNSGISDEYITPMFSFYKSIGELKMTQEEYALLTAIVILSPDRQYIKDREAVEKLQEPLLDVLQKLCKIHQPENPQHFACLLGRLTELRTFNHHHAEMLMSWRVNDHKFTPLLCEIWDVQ
Sequence of Vitamin D3 receptor (Homo sapiens) (P11473 whole entry, looked up): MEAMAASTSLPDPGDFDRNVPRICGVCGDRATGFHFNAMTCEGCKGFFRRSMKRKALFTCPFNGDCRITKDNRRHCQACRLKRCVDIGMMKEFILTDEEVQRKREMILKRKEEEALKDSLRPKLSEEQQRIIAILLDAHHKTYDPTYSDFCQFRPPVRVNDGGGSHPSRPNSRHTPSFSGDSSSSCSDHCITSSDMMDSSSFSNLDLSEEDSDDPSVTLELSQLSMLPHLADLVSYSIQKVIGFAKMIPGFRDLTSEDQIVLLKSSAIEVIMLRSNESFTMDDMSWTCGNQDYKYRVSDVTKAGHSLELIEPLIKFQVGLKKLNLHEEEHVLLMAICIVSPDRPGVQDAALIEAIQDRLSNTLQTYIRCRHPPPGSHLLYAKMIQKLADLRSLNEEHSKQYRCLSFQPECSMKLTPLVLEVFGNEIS
Sequence of Peroxisome proliferator-activated receptor delta (Homo sapiens) (Q03181 whole entry, looked up): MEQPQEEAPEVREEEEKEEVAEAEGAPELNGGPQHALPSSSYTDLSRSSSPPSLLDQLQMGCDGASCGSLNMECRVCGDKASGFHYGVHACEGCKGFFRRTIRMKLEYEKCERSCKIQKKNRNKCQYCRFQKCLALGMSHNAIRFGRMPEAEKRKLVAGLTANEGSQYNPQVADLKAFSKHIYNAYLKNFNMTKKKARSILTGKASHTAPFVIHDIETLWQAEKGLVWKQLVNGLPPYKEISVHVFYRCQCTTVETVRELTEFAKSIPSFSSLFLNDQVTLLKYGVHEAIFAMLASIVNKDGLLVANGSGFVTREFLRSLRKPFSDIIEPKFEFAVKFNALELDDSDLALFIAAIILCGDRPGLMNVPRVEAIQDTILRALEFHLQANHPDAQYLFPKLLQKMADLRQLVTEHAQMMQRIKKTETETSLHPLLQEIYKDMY
Sequence of Aryl hydrocarbon receptor (Homo sapiens) (P35869 whole entry, looked up): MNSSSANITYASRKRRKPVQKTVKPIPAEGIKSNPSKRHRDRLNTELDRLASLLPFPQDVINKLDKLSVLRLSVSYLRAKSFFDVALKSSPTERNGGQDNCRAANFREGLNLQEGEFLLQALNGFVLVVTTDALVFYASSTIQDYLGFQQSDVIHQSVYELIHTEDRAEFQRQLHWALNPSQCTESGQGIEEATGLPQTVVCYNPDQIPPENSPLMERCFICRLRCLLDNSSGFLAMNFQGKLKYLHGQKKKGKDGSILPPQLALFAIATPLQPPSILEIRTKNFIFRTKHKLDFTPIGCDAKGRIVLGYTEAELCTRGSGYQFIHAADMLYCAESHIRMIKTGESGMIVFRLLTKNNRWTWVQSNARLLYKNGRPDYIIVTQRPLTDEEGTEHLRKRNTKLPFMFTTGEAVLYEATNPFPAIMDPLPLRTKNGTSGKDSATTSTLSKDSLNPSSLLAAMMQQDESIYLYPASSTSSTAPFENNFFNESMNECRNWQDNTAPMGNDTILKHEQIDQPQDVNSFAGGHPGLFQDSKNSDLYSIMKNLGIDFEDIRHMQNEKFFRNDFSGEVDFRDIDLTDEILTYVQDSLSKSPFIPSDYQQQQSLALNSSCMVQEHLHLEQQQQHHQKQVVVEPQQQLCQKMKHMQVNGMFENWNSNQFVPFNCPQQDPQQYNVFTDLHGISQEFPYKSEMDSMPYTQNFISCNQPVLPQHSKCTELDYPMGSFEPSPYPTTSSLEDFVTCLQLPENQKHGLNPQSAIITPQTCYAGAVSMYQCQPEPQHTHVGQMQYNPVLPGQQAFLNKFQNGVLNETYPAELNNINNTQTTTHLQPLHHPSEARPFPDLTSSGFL
Sequence of Peroxisome proliferator-activated receptor gamma (Homo sapiens) (P37231 whole entry, looked up): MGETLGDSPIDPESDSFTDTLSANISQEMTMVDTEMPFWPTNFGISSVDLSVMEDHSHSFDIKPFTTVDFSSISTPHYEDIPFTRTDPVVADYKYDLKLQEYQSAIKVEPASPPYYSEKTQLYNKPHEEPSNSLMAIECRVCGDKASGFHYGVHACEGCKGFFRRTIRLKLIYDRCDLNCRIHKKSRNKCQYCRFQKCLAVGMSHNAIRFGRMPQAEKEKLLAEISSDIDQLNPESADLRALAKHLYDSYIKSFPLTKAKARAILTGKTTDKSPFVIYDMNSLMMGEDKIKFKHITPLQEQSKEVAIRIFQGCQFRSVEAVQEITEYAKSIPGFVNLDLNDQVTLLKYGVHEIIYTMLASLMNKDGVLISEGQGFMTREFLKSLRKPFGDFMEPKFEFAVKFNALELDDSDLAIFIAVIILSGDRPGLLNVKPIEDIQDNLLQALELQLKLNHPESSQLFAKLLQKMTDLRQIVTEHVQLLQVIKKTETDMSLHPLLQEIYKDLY

Consider `Oc1c(Cl)cc(Cl)c2cccnc12`, for which the Potency entry in experiment [1], in [2], in experiment [3] and in [4] was “inactive” each time.
For the compound `S=c1[nH]c2ccccc2s1`, the Potency result in experiment [1], in experiment [2], in experiment [5], in experiment [6], in experiment [7] and in experiment [8] was “inactive” each time. For the same compound, in experiment [4], the Potency entry was “inactive”.
On to `CCCCCCCCCCCC[N+](C)(C)CCCCCCCCCCCC`, for which the Potency was 21.7 µM (active) in experiment [1]; 48.6 µM (active) in [2]; 27.5 µM (active) in experiment [9]; 24.3 µM (active) in experiment [5]; 43.6 µM (active) in [3]; 17.4 µM (active) in [6]. Further, the Potency in experiment [8] is 13.8 µM (active); in experiment [10], 49 µM (active); in [11], 27.5 µM (active).
As for `C=C(C)C(=O)OCC(O)COc1ccc(C(C)(C)c2ccc(OCC(O)COC(=O)C(=C)C)cc2)cc1` (stereo unspecified), the Potency in experiment [1] was 61.1 µM (active); in [6], 54.9 µM (active); in [8], 13.8 µM (active); in experiment [12], 27.5 µM (active). In addition, the Potency result in experiment [2], in experiment [5], in [7] and in [13] was “inactive” throughout.
As to `N=C1N=C(N)c2ccccc21`, the Potency was 61.1 µM (active) in experiment [1], 19.3 µM (active) in experiment [14], 54.5 µM (active) in experiment [5] and 49 µM (active) in [3]. Also, the Potency result in experiment [9], in [8], in experiment [11], in experiment [4] and in [13] was “inactive” each time.
`CCCCCCCC[N+](CCCCCCCC)(CCCCCCCC)CCCCCCCC`: the Potency in experiment [1] was 21.6 µM (active); in experiment [2] it was 43.2 µM (active); in experiment [9], 10.9 µM (active); in experiment [5], 13.7 µM (active); in experiment [3], 4.89 µM (active); in experiment [6] it was 6.15 µM (active). Also, the Potency in experiment [8] was 6.9 µM (active); in experiment [4], 21.8 µM (active).
As for `O=C1c2ccccc2Cc2ccccc21`, the Potency entry in experiment [15], in [2], in experiment [16], in experiment [9], in [14] and in experiment [5] was “inactive” throughout. Further, the Potency result in [3], in experiment [17], in experiment [6], in experiment [7], in experiment [8] and in [12] was “inactive” each time. The Potency result in experiment [11], in [4] and in experiment [13] was “inactive” throughout.
For `N#CSc1ccc(N)c([N+](=O)[O-])c1`, the Potency is 38.8 µM (active) in experiment [1], 55.3 µM (active) in experiment [6] and 49.3 µM (active) in [8]. Further, the Potency entry in [5], in [3] and in experiment [18] was “inactive” throughout.
For the compound `O=c1cccccc1O`, the Potency result in [15], in [2], in [9], in experiment [5], in experiment [7] and in [10] was “inactive” throughout. Besides, the Potency entry in [11], in [18], in [4] and in experiment [19] was “inactive” each time.
